Compound activity deposited in PubChem by The Scripps Research Institute Molecular Screening Center.
TEAD-YAP inh – TEAD-YAP interaction inhibition; 640,000 tested, 1.4% active; HEK-TIYL cells, TEAD-Gal4/YAP UAS-luciferase luminescence; inhibition, % at 9.12 µM; in the data active = inhibition above about 32%;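 note: 0% = median of test compound wells and 100% = reference inhibitor wells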
FBW7 act – activators of human E3 ligase FBW7. AID 1259310. AlphaScreen FBW7–phospho-cyclin E peptide binding, activator screen. 650,000 tested, 0.13% active. normalized activity (activation), % at 26.1 µM. Q969H0; in the data active = normalized activity above about 1.9%;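 note: purified mutant Fbw7 with reduced substrate affinity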
GPR151 ag – activators of human GPR151. PathHunter beta-arrestin GPR151 cells, luminescence. activation, % at 11.2 µM. 650,000 tested, 1% active; in the data active = activation above about 4.9%;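 note: 0% = median of compound wells and 100% = cells with positive control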
Target sequence (Q8TDV0 whole entry, looked up): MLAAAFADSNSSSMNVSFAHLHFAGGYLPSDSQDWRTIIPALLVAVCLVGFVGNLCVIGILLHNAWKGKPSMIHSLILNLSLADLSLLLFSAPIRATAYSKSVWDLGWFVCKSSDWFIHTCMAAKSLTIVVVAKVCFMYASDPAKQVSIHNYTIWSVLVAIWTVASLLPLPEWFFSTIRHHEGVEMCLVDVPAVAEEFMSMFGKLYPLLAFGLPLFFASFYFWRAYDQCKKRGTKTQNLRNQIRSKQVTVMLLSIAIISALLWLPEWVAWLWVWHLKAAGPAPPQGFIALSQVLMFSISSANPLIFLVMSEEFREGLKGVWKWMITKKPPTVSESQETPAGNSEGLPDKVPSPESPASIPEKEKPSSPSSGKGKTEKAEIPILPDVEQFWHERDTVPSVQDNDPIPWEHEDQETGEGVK
MITF inh – human MITF inhibition, primary screen | O75030 | AID 1259374 | inhibition, % at 2.6 µM | AlphaScreen MITF homodimerization, bead proximity signal | 650,000 tested, 0.91% active; in the data active = inhibition above about 50%;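 note: 0% = vehicle wells with protein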
Active calls of the source: *. This is a sample that favours compounds with a hit; in the whole collection about 3.5% have one here.

How did CN1CCN(C(=O)Cn2ncc3ccccc32)CC1 do in these assays?
TEAD-YAP inh: 1; FBW7 act: 0; GPR151 ag: 2; MITF inh: 8

What do the screens show for `Cc1ccccc1OCc1nc(-c2ccccn2)no1`?
TEAD-YAP inh: -48; FBW7 act: 0; GPR151 ag: -4; MITF inh: -2

How did Cc1ncn(-c2ccc(Nc3ncc4cccc(N5CCOCC5)c4n3)cc2)n1 do in these assays?
TEAD-YAP inh: 48*; FBW7 act: 0; GPR151 ag: 0; MITF inh: 1

How did COc1cc(NC(=O)c2cccc(-n3cc(N(C)c4nnnn4-c4ccccc4)cn3)c2)ccc1N1CCOCC1 do in these assays?
TEAD-YAP inh: 38*; FBW7 act: 0; GPR151 ag: 1; MITF inh: 1

How did CCOC(=O)c1c(NC(=O)COc2cccc(C(F)(F)F)c2)sc(C)c1C do in these assays?
TEAD-YAP inh: 9; FBW7 act: 0; GPR151 ag: 2; MITF inh: 13

What do the screens show for `c1ccc(CSc2nc3ccncc3[nH]2)cc1`?
TEAD-YAP inh: 57*; FBW7 act: 0; GPR151 ag: -2; MITF inh: -11

How did Oc1ccccc1NC(c1cccnc1)c1ccc2cccnc2c1O (stereo unspecified) do in these assays?
TEAD-YAP inh: 7; FBW7 act: 0; GPR151 ag: -1; MITF inh: 98*

What do the screens show for `COC(=O)c1ccc(N2C(=O)CC(N3CCN(C(=O)c4ccccc4F)CC3)C2=O)cc1` (stereo unspecified)?
TEAD-YAP inh: -5; FBW7 act: 0; GPR151 ag: 1; MITF inh: -7

What do the screens show for `COc1cc(C2CC(c3c(O)ccc4ccccc34)=NN2)ccc1O` (stereo unspecified)?
TEAD-YAP inh: 61*; FBW7 act: 0; GPR151 ag: -6; MITF inh: -1

How did COc1cc(/C=C2\NC(=S)NC2=O)ccc1O do in these assays?
TEAD-YAP inh: 31; FBW7 act: 0; GPR151 ag: -1; MITF inh: 26

Results for COc1ccc(NC(=O)C/C(C)=N/NC(=O)COc2ccccc2C)cc1 ?
TEAD-YAP inh: -11; FBW7 act: 0; GPR151 ag: -1; MITF inh: 7

What do the screens show for `CCCC(=O)Nc1cc(C)c(NC(=O)c2ccccc2F)cn1`?
TEAD-YAP inh: -13; FBW7 act: 0; GPR151 ag: -1; MITF inh: -12

Results for O=C(CCS(=O)(=O)c1ccc(F)cc1)Nc1ccc(-c2nc3ccccc3[nH]2)cc1 ?
TEAD-YAP inh: -44; FBW7 act: 0; GPR151 ag: -2; MITF inh: 1

How did Fc1ccc(-c2cc(N3CCN(c4ccccn4)CC3)nc(-c3ccccn3)n2)cc1 do in these assays?
TEAD-YAP inh: 2; FBW7 act: 0; GPR151 ag: -1; MITF inh: 4

Results for NC(=S)N/N=C/c1cc([N+](=O)[O-])ccc1O ?
TEAD-YAP inh: -6; FBW7 act: -1; GPR151 ag: -2; MITF inh: 100*

Results for COc1ccc(S(=O)(=O)N2CCN(c3cc(-n4ccnc4)ncn3)CC2)c(C)c1C ?
TEAD-YAP inh: 56*; FBW7 act: 0; GPR151 ag: 1; MITF inh: -14

Results for CCOC(=O)c1c(-c2ccccc2)oc2ccc(NS(=O)(=O)c3ccccc3)cc12 ?
TEAD-YAP inh: 0; FBW7 act: 0; GPR151 ag: 0; MITF inh: -5

Results for CCN1CCN(C(c2ccc(OC)cc2OC)c2nnnn2Cc2ccccc2)CC1 (stereo unspecified) ?
TEAD-YAP inh: 0; FBW7 act: 1; GPR151 ag: 0; MITF inh: 1

Results for CC(OCC(O)CNCc1nc2ccccc2s1)c1ccc(Cl)cc1 (stereo unspecified) ?
TEAD-YAP inh: -1; FBW7 act: 0; GPR151 ag: 3; MITF inh: 38

Results for Fc1ccccc1CNCCCN1CCOCC1 ?
TEAD-YAP inh: 5; FBW7 act: 0; GPR151 ag: 0; MITF inh: -5

How did COC(CNC(=O)CN1CCN(Cc2cccc(C)c2)C1=O)OC do in these assays?
TEAD-YAP inh: -10; FBW7 act: 0; GPR151 ag: 0; MITF inh: 3

How did O=C(c1n[nH]c(=O)c2ccccc12)N1CCN(c2cccc(Cl)c2)CC1 do in these assays?
TEAD-YAP inh: 55*; FBW7 act: 0; GPR151 ag: 0; MITF inh: -5

Results for CCc1ccccc1NC(=O)c1ccc(NCc2ccccc2OC)c([N+](=O)[O-])c1 ?
TEAD-YAP inh: 43*; FBW7 act: 0; GPR151 ag: 0; MITF inh: 4

What do the screens show for `O=C1CCCN1CCCNc1nc(N2CCN(c3ccccn3)CC2)nc2c1ncn2-c1ccccc1`?
TEAD-YAP inh: 56*; FBW7 act: 0; GPR151 ag: -1; MITF inh: -13

Results for Cc1ccc(C)c2[nH]c(=O)c(C=O)cc12 ?
TEAD-YAP inh: 10; FBW7 act: 0; GPR151 ag: -1; MITF inh: 10

What do the screens show for `OCC1CCCN1c1cc(Nc2ccc3c(c2)OCO3)ncn1` (stereo unspecified)?
TEAD-YAP inh: 37*; FBW7 act: 0; GPR151 ag: -1; MITF inh: 3

How did COc1ccc(-c2nc3ccc(C(=O)NC4CCCCCCC4)cc3nc2-c2ccc(OC)cc2)cc1 do in these assays?
TEAD-YAP inh: 2; FBW7 act: 0; GPR151 ag: 0; MITF inh: -7

What do the screens show for `CCN(CC)C(=O)C1CCCN(c2nc(NCc3nc4ccccc4[nH]3)c3ncn(C(C)C)c3n2)C1` (stereo unspecified)?
TEAD-YAP inh: 30; FBW7 act: 0; GPR151 ag: 1; MITF inh: -2

How did O=C1C(Nc2ccc(O)cc2)=C/C(=N/S(=O)(=O)c2cccs2)c2ccccc21 do in these assays?
TEAD-YAP inh: 97*; FBW7 act: -1; GPR151 ag: -2; MITF inh: 29

How did CCOc1ccc(CSc2n[nH]c(CC)n2)cc1 do in these assays?
TEAD-YAP inh: -5; FBW7 act: 0; GPR151 ag: -1; MITF inh: 6

Results for CC(C)CNc1nccn2c(-c3cccc(O)c3)cnc12 ?
TEAD-YAP inh: -6; FBW7 act: 0; GPR151 ag: 0; MITF inh: -2

What do the screens show for `COC(=O)c1ccc2c(c1)C1C=CCC1C(c1ccc(C(=O)O)cc1)N2` (stereo unspecified)?
TEAD-YAP inh: 7; FBW7 act: -1; GPR151 ag: -1; MITF inh: 70*

What do the screens show for `CNC(=O)/C(C#N)=C/c1c(Oc2cc(C)cc(C)c2)nc2ccccn2c1=O`?
TEAD-YAP inh: 32*; FBW7 act: 0; GPR151 ag: -6; MITF inh: 18

Results for NS(=O)(=O)c1cccc(Nc2nccc(-c3ccccc3)n2)c1 ?
TEAD-YAP inh: 91*; FBW7 act: 0; GPR151 ag: -1; MITF inh: 4

What do the screens show for `O=C(Cn1cnc2scc(-c3ccc4ccccc4c3)c2c1=O)NCc1ccccc1`?
TEAD-YAP inh: 37*; FBW7 act: 1; GPR151 ag: -1; MITF inh: 6

Results for CCCC[n+]1ccc(/C=C2\C=Cc3ccccc3N2CC)c2cc(C)ccc21 ?
TEAD-YAP inh: 92*; FBW7 act: -1; GPR151 ag: 1; MITF inh: 72*

Results for COc1ccc(Br)cc1C1CC(=O)c2c(ccc3ccccc23)N1 (stereo unspecified) ?
TEAD-YAP inh: 37*; FBW7 act: 0; GPR151 ag: 0; MITF inh: 2
